Common to all, as to set-up: scale not given: direction of the effect not stated beside the values
Assay [1] has as its target Protein translocase subunit SecA (Escherichia coli (strain K12)) (UniProt P10408). Kind of assay: Assay to Identify E. coli SecA ATPase Inhibitors. Format: functional. To be noted: 30 µM.
The target in assay [2] is T1, Ubiquitin-activating enzyme e1, putative (Leishmania donovani (strain BPK282A1)) (UniProt E9BSI1).
T1 sequence (whole entry): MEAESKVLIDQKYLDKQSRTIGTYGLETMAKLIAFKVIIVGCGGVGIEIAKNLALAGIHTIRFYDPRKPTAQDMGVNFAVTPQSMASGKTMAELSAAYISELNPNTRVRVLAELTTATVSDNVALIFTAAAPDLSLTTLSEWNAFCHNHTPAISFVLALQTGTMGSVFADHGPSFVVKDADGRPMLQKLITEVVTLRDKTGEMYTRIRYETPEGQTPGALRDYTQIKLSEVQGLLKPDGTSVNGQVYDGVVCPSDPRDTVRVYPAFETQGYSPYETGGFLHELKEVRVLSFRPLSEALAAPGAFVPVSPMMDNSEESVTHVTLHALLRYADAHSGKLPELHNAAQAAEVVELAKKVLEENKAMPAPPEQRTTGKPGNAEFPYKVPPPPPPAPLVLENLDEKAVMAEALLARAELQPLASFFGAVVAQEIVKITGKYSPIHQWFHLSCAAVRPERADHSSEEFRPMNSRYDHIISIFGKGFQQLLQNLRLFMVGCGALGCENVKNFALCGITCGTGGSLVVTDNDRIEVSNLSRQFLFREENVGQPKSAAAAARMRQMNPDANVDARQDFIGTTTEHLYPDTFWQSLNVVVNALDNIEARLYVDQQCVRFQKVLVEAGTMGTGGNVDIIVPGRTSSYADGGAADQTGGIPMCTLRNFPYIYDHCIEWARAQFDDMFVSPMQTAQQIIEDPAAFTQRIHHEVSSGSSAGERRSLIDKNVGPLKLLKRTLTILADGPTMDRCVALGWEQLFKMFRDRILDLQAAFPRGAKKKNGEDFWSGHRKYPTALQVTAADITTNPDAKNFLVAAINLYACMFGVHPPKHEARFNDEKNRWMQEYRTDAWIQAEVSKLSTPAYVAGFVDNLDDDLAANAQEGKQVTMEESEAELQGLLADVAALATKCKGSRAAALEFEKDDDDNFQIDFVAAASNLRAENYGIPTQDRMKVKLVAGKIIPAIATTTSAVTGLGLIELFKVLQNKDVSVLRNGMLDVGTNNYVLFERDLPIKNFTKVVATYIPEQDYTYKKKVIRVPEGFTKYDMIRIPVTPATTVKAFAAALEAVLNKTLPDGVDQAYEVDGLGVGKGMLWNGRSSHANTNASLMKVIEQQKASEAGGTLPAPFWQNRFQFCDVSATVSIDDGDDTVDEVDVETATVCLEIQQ
The assay can be described thus: Leishmania donovani Ubiquitin Activating Enzyme (LdE1). Format: functional. The conditions noted are these: 30 µM.

The target in assay [3] is AMP-activated protein kinase, AMPK (Homo sapiens) (UniProt P54646+O43741+P54619+Q9UGJ0+Q9Y478+Q13131+Q9UGI9). Kind of assay: AMP-dependent Kinase enzyme assay. An in vitro enzyme assay that detects ADP turnover that is directly proportional to AMPK activity. This uses naive AMPK that is activated during the assay with MK-8722. Format: functional. The conditions noted are these: 30 µM.

The target of assay [4] is Sialic acid-binding Ig-like lectin 9 (Homo sapiens) (UniProt Q9Y336). The assay can be described thus: Hs-Siglec9 ALPHAscreen SOP 20170721. The conditions noted are these: 10 µM. On the technique in general: In Alpha technology, singlet oxygen from a donor bead excites a nearby acceptor bead.
The test system of assay [5] is Trypanosoma cruzi. Kind of assay: Trypanosoma cruzi phosphomannomutase and mannose-1-phosphate guanylyltransferase assay. Format: functional. To be noted: 10 µM.
Assay [6] has as its target T2, Arginase-2, mitochondrial (Homo sapiens) (UniProt P78540).
T2 sequence (whole entry): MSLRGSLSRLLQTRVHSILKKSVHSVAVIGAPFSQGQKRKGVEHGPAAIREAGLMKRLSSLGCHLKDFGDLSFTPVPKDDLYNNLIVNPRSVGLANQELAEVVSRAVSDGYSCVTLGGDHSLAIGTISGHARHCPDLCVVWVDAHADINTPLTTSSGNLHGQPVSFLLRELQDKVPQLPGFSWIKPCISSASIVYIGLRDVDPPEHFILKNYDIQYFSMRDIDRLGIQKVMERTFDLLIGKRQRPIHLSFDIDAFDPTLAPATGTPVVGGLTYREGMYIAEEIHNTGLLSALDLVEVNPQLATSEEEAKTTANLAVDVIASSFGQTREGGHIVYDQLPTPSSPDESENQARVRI
Kind of assay: in vitro enzyme assay to detect the production of urea directly proportional to the activity of Arginase II. Also: in the data most compounds retested in dose-response had high values. The conditions noted are these: 33.3 µM. Format: functional.

For assay [7], the target named is T3, Proteasome subunit beta (Trypanosoma cruzi) (UniProt O96673).
T3 sequence (whole entry): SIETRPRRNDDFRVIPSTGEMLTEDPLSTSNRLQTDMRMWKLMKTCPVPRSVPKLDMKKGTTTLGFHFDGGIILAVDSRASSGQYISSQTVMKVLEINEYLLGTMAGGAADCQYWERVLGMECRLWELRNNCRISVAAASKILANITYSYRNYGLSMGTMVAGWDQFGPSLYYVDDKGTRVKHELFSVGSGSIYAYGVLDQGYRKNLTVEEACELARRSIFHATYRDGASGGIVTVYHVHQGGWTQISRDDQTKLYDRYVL
Kind of assay: Trypanosoma cruzi proteasome chymotrypsin-like activity (TcProtChymo) assay. Also: in the data most compounds retested in dose-response had high values. To be noted: 9.37 µM. Format: functional.

The species entered for assay [8] is Homo sapiens. The assay can be described thus: To identify inhibition of the IFN signalling (Jak-Stat) pathway via expression of an eGFP reporter gene under the control of an IFN-stimulated response element (ISRE) containing MxA promoter. Format: functional. The conditions noted are these: 30 µM.
Assay [9] concerns the target T4, Tyrosyl-tRNA synthetase, putative (Trypanosoma cruzi (strain CL Brener)) (UniProt Q4DSP6).
T4 sequence (whole entry): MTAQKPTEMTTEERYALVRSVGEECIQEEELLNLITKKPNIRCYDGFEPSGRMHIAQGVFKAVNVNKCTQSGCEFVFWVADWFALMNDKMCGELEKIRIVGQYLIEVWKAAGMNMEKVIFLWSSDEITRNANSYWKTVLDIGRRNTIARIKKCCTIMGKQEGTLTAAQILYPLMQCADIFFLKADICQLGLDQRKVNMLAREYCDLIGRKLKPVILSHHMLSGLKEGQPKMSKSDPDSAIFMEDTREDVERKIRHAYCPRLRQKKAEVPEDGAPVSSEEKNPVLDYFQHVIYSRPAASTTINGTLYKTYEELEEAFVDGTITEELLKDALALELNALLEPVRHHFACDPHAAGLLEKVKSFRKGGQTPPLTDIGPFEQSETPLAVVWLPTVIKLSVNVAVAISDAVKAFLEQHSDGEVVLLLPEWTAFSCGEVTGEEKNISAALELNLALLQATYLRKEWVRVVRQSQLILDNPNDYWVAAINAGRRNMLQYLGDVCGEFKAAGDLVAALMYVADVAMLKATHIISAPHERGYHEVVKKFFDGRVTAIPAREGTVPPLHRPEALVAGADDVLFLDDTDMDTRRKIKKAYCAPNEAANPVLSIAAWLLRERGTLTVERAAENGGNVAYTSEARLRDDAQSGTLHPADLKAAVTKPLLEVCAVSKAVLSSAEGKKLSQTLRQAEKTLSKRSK
Kind of assay: Trypanosoma cruzi tyrosyl tRNA synthetase (TcYRS) _High Tyrosine SOP. Also: in the data most compounds retested in dose-response had high values. Format: functional. The conditions noted are these: 30 µM.

In assay [10] the target is T4, Tyrosyl-tRNA synthetase, putative (Trypanosoma cruzi (strain CL Brener)). The assay can be described thus: Trypanosoma cruzi tyrosyl tRNA synthetase (TcYRS) SOP. The conditions noted are these: 30 µM. Format: functional.
Assay [11] has as its target Chromo domain-containing protein 1 (Saccharomyces cerevisiae (strain ATCC 204508 / S288c) (Baker's yeast)) (UniProt P32657). The assay can be described thus: ScCHD-1 Enzyme Inhibition Assay. Also: in the data most compounds retested in dose-response had high values. To be noted: 30 µM. Format: functional.

This passage reports Percent Effect results from ChEMBL document CHEMBL3988442, “University of Dundee, Small-Polar-MMV Screening Library” (2021).

Structures are written as SMILES. For some assays here: Measured potencies and affinities stand elsewhere.

Chromo domain-containing protein 1 (Saccharomyces cerevisiae (strain ATCC 204508 / S288c) (Baker's yeast)), sequence (P32657 whole entry, the tested form may be a part): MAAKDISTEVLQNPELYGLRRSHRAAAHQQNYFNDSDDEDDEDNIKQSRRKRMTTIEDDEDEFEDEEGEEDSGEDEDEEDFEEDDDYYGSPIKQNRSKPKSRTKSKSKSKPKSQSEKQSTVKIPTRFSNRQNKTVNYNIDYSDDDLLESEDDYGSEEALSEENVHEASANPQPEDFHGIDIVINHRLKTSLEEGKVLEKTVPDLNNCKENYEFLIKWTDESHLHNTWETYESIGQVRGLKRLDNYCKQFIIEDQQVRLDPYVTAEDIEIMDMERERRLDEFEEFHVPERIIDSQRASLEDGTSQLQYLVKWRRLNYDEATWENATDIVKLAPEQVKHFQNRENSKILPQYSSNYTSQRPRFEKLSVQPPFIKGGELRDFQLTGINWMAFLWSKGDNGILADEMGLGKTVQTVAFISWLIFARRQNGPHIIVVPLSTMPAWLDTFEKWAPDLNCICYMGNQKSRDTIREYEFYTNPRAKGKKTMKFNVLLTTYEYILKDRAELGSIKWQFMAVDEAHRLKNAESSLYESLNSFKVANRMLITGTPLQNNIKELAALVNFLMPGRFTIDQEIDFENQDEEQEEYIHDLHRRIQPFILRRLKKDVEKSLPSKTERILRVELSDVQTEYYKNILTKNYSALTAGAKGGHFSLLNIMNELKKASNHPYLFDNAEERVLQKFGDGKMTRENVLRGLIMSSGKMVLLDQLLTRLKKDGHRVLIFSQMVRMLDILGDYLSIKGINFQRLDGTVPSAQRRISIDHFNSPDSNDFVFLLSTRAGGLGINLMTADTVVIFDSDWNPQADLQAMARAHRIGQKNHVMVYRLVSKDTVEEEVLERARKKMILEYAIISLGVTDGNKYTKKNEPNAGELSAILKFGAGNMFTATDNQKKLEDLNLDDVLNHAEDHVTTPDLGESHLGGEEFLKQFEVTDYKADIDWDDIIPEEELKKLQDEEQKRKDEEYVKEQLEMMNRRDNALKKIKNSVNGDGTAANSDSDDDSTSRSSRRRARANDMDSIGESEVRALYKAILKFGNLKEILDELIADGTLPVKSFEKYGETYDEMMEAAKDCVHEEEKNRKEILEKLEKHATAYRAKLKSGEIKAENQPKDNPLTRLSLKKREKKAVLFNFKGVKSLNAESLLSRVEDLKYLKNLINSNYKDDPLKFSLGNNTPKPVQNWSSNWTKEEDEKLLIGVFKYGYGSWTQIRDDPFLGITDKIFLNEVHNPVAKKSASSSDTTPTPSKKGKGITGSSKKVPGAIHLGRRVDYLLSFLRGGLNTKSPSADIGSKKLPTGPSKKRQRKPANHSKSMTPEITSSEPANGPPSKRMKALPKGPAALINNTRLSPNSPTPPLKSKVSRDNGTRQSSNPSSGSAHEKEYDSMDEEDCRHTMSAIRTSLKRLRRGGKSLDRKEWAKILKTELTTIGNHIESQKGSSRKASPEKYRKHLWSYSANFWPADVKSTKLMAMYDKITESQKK
Sialic acid-binding Ig-like lectin 9 (Homo sapiens), sequence (Q9Y336 whole entry): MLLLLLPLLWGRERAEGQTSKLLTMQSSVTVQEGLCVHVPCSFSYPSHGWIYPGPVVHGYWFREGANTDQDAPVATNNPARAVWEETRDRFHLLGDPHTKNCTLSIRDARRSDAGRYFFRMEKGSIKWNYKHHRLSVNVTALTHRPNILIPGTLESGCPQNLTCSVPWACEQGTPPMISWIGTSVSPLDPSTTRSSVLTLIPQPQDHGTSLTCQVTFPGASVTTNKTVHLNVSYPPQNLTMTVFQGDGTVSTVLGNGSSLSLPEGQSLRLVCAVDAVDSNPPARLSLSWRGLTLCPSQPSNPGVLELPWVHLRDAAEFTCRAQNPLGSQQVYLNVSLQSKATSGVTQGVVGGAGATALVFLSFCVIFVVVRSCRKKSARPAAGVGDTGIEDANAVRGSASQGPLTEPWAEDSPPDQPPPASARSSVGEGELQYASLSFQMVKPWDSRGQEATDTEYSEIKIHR
Protein translocase subunit SecA (Escherichia coli (strain K12)), sequence (P10408 whole entry): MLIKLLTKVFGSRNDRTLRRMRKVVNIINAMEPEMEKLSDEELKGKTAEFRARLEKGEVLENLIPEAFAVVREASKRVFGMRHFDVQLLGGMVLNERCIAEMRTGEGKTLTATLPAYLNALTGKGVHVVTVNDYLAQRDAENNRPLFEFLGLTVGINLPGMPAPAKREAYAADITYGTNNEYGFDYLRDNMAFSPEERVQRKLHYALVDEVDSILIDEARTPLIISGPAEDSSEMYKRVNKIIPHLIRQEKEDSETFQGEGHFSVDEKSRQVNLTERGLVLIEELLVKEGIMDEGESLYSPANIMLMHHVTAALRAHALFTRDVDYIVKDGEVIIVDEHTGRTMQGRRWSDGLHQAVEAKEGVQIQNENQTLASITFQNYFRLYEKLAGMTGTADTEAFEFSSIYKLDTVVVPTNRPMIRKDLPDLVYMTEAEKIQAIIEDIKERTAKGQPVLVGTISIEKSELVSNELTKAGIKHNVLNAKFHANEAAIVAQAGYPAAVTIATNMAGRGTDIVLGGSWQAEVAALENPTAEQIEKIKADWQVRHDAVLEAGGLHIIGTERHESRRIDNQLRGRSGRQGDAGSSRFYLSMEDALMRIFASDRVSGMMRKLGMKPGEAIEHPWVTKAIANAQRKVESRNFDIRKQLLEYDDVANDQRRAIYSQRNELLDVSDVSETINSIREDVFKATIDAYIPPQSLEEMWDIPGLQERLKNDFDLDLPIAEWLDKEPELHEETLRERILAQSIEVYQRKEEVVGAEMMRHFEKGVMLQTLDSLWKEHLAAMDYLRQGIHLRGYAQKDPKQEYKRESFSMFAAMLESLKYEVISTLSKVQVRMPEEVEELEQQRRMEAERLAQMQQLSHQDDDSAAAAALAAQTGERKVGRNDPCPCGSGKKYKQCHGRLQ

`Cc1nc(C2(O)CCCNCC2)sc1CCOc1ccc(Cl)cc1` (stereo not given): the Percent Effect in assay [1] was -4.62%; in assay [2], 6.76%; in [3] it was 17.1%; in [4] it was 1.33%; in assay [5], -3.56%; in [6] it was -2.09%. The Percent Effect in assay [7] is 6.4%; in [8] it was 33.8%; in assay [9], 4.3%; in assay [10] it was 11.7%; in [11] it was -12.8%.
For the molecule `Cc1nccn1CC1CCCN1S(=O)(=O)Cc1ccccc1F` (stereo not given), the Percent Effect is -5.1% in assay [1]; 22.8% in assay [2]; 1.28% in [3]; -4.39% in assay [4]; -1.79% in assay [5]; 1.14% in [6]. In addition, the Percent Effect is 2.05% in assay [7]; 13.2% in assay [8]; 4.43% in assay [9]; 21.5% in assay [10]; -7.01% in [11].
For `CC(=O)N1CCN(C(=O)c2cc(-n3cnnn3)ccc2Cl)CC1`, the Percent Effect is -7.31% in assay [1]; 2.63% in assay [2]; -6.84% in assay [3]; 0.287% in assay [4]; -2.63% in [5]; -4.73% in assay [6]. In addition, the Percent Effect in assay [7] is 6.04%; in assay [8] it was 9.34%; in [9], -2.13%; in [10] it was -2.6%; in assay [11], 0.334%.
For `CCOCC(O)CN1CCN(C(=O)C2CC2)CC1` (stereo not given), the Percent Effect in assay [1] is -3.95%; in assay [2] it was 16.2%; in [3], 86.5%; in [4] it was -5.78%; in [5], 1.04%; in assay [6], -8.42%. Also, the Percent Effect in [7] is 2.52%; in assay [8], 10.7%; in assay [9] it was 9.36%; in [10] it was 16.1%; in [11] it was -7.42%.
On to `Cc1ccc(CN2CCc3ncnc(-c4ccc(F)cc4)c3CC2)o1`, for which the Percent Effect was -0.438% in [1]; 5.33% in assay [2]; 3.65% in assay [3]; 4.4% in [4]; -1.93% in [5]; -50.4% in [6]. The Percent Effect in [7] was 12.5%; in [8], -0.337%; in [9], 1.04%; in [10] it was 12.5%; in assay [11] it was -9.77%.
In the case of `CC(=O)Nc1nc(C(=O)N2CCCC2c2ccccc2C)cs1` (stereo not given), the Percent Effect in [1] is -3.82%; in [2], 10.4%; in [3], 8.63%; in assay [4], 1.33%; in [5], -8.24%; in assay [6], 4.27%. In addition, the Percent Effect is 3.21% in assay [7]; 31.4% in [8]; 5.83% in assay [9]; 9.76% in assay [10]; -5.39% in assay [11].
For `Cc1nsc(N2CCCN(c3nc(C4CC4)ns3)CC2)n1`, the Percent Effect in assay [1] is -2.5%; in assay [2], 11%; in [3], 9.09%; in [4], 5.05%; in assay [5], 4.9%; in assay [6], 19.1%. The Percent Effect is 10.1% in [7]; 5.1% in assay [8]; 1.07% in assay [9]; 5% in assay [10]; -4.56% in assay [11].
For `Cc1nnc(CN2CCCC(c3cc(C(N)=O)[nH]n3)C2)o1` (stereo not given), the Percent Effect in [1] is -3.02%; in [2], -5.41%; in [3], 0.969%; in assay [4], 11.5%; in assay [5], -1.23%; in [6], 0%. The Percent Effect was -2.34% in assay [7]; 2.07% in assay [8]; -1.48% in assay [9]; -1.24% in assay [10]; 1.61% in [11].
For the molecule `COCCN1CCc2cc(C(=O)N(C)C)c(NCC3CC3)nc2CC1`, the Percent Effect in assay [1] was -8.99%; in [2], 2.7%; in assay [3] it was 1.27%; in assay [4], -1.99%; in assay [5] it was -5.38%; in assay [6], -1.24%. For the same molecule, the Percent Effect is 8.5% in assay [7]; -19.8% in assay [8]; 2.15% in [9]; 11.1% in [10]; -0.0365% in [11].
In the case of `Cc1noc(CN2CCN(Cc3cccs3)CC2)n1`, the Percent Effect in [1] is -0.284%; in assay [2], 15.6%; in [3], 3.17%; in assay [4] it was -3.65%; in [5], -5.24%; in assay [6], 4.27%. For the same molecule, the Percent Effect was 0.845% in assay [7]; 22.4% in assay [8]; 6.8% in assay [9]; 19.5% in assay [10]; -5.19% in assay [11].
